High-throughput results deposited in PubChem BioAssay by National Center for Advancing Translational Sciences (NCATS).
Shown are actives, neighbours in structure and some others; about 3.3% of the full set was active somewhere.
PI5P4K alpha inh: inhibitors of human PI5P4K alpha. P48426. PI5P4Kalpha enzyme, ADP-Glo luminescence, 60 min; hits give low values. max response, %. 330,000 compounds, 1.2% hits; active = max response of -50% or lower; inconclusive = between -30% and -50%; inactive = -30% or higher; note: value at the top dose of about 77 µM
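qHTS, 1536-well: enzyme/substrate mix, compound by pin tool, 5 microM ATP final; RT 60 min; ADP-Glo reagents 1 (45 min) then 2 (30 min); luminescence.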
D3 ag: D3 dopamine receptor (human) agonism; P35462; D3R DiscoveRx beta-arrestin cells, luminescence, 90 min; max activation, %; 410,000 compounds, 0.58% hits; AID 652048; in the data active = max activation above about 30%
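Agonist mode: compounds and dopamine controls were applied to plated cells for 90 min at 37 degrees C after an overnight attachment at 1500 cells/well. Luminescent read-out followed 30 - 60 minutes at room temperature with DiscoveRx detection reagent.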
PI4K2A block: blocks human PI4K2A kinase activity; 420,000 compounds, 0.13% hits; AID 1346378; activity change, negative = inhibition, % at 76.9 µM; purified PI4K2A, ADP-Glo luminescence, 1 h; hits give low values; in the data active = activity change below about -50%; inconclusive = mostly about -30% to -49%
Target sequence (Q9BTU6 whole entry, looked up): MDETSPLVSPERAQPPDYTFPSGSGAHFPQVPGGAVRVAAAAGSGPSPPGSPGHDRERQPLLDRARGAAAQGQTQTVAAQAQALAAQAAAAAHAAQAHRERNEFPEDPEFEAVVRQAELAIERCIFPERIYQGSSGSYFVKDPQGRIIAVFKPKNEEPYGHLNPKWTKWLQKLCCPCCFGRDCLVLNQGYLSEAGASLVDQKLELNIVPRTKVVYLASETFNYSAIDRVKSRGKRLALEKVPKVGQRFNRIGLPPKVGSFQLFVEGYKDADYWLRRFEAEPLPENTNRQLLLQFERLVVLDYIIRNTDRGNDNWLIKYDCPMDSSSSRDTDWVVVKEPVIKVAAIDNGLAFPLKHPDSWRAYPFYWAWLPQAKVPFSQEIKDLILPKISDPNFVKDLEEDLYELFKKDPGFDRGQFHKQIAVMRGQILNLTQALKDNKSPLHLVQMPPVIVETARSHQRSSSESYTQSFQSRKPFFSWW
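Compounds are screened against recombinant PI4K2A using PI as substrate and ATP, the latter dispensed at 300 microM. Reactions run one hour at ambient temperature before ADP-Glo detection; full inhibition defined by wells lacking enzyme.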
DRD3 antagonist: D3 dopamine receptor (human) antagonism; D3R cells, DiscoveRx beta-arrestin luminescence, antagonist mode; hits give low values; max response, negative = inhibition, %; 360,000 compounds, 2.5% hits; in the data active = max response below about -50%; inconclusive = no clear call, values can overlap the other calls
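Cells plated overnight at 1500 cells/well, then exposed to library compounds with dopamine controls for 90 minutes at 37 degrees C. DiscoveRx reagent added for 30–60 minutes at room temperature; luminescence read, quantitative HTS format.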
LDHA block: inhibitors of human lactate dehydrogenase A; P00338; purified LDHA, NADH/diaphorase-resazurin fluorescence; hits give low values; activity change, % (values are at about 110 or 230 µM); 480,000 compounds, 0.15% hits; AID 1347041; in the data active = activity change below about -30%; inconclusive = mostly about -25% to -30%
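Human LDH5 at 2 nM final in Tris HCl pH 7.4 with 0.06 mM NADH and 0.2 mM pyruvate, reacted 5 minutes at room temperature. Remaining NADH coupled via diaphorase/resazurin; resorufin fluorescence read at 0 and 20 minutes, normalized to enzyme-free and DMSO wells.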
Numbers stand for hits; i = inactive; ? = inconclusive; nt = no result given; ! = not confirmed by another sample.

SMILES	PI5P4K alpha inh	D3 ag	PI4K2A block	DRD3 antagonist	LDHA block
CC(NC(=O)CN1c2cccc3cccc(c23)S1(=O)=O)c1ccccc1 (stereo not given)	i	i	i	i	i
CCN(CC)CCOC(=O)c1ccc(NC(=O)CCCN2C(=O)S/C(=C/c3ccc(OC)cc3)C2=S)cc1	i	i	i	-82.7	i
CCCCCSc1nnc2c(n1)OC(C)N(C(C)=O)c1ccccc1-2 (stereo not given)	i	i	i	-68	i
O=C(N/N=C/c1ccccc1Cl)c1n[nH]c2c1CCCC2	i	i	i	i	i
CCN1C(=O)[C@@H]2[C@@H]3CN(S(=O)(=O)c4ccc(C)cc4)[C@@H](c4ccccc4)[C@@H]3C(=O)C[C@@H]2C1=O	i	i	i	i	i
Cc1ccc(C(C)(C)C)c(OCCOCCN2CCCC2)c1	i	i	i	-54	i
COC(=O)C1=C(O)/C(=C\c2ccc(CNS(=O)(=O)c3ccc(Cl)cc3)o2)N=C1C	i	i	i	i	i
Cc1cccc2c(C(=O)O)cc(-c3ccc(OC(C)C)cc3)nc12	nt	nt	nt	nt	i
S=C(NCc1ccncc1)NC1CC1	nt	nt	nt	nt	i
CCN(CC)S(=O)(=O)c1cccc(S(=O)(=O)N2CCCCC2)c1	nt	i	i	i	i
CCOc1cc(/C=C2/C(=O)ON=C2C)cc(Br)c1O	-66.8	i	i	i	i
Cc1nc(NCCc2ccc(F)cc2)c2nnn(Cc3ccccc3)c2n1	i	i	i	i	i
Cc1nc2c(nnn2Cc2ccccc2Cl)c(=O)[nH]1	i	i	i	i	i
CNC(=O)/C(C#N)=C/c1c(N2CCN(c3cccc(Cl)c3)CC2)nc2c(C)cccn2c1=O	i	i	i	-57	i
O=C(COc1ccc(Br)cc1)N1CCC(c2ccccc2)=N1	nt	nt	nt	nt	i
COc1cc(-c2cc3nc(NCc4ccco4)ccn3n2)cc(OC)c1OC	i	i	i	-75	i
Cc1nc(C)c(-c2csc(Nc3ccc(O)c(C(=O)O)c3)n2)s1	-74.5	i	i	i	i
N#Cc1ccc(-c2ccc(OCC(=O)NC34CC5CC(CC(C5)C3)C4)cc2)cc1	nt	nt	nt	nt	i
O=C(CSc1oc(-c2ccccc2)nc1S(=O)(=O)c1ccccc1)c1ccccc1	nt	53.3	i	nt	i
CCCn1nc(NS(C)(=O)=O)c2cc3cccc(C)c3nc21	i	i	i	-53.3	i
O=C(Nc1sc2c(c1C(=O)O)CCCC2)c1cccs1	i	i	i	i	i
O=C(Nc1ccc(Br)cc1)c1ccc(Nc2cc(-c3ccccc3)ncn2)cc1	nt	nt	nt	nt	i
COCCNC(=O)/C(C#N)=C/c1c(N2CCN(c3cccc(Cl)c3)CC2)nc2c(C)cccn2c1=O	i	i	i	i	i
CCOC(=O)c1oc2ccc(CNC3CCCCC3)c(Cl)c2c1C	nt	i	i	-86	i
COC(=O)c1c(NC(=O)c2cccs2)sc2c1CCC(C)C2 (stereo not given)	i	i	i	i	i
SMILES	PI5P4K alpha inh	D3 ag	PI4K2A block	DRD3 antagonist	LDHA block
COc1ccc(C(=O)N/N=C(\c2ccccc2)c2ccccn2)cc1	i	i	i	-56	i
COc1ccc(NC(=O)NC(C)(C(F)(F)F)C(F)(F)F)cc1	?	i	i	i	i
Cc1cc(-c2nc3ccccc3s2)ccc1NC(=O)c1ccc(C(C)C)cc1	nt	nt	nt	nt	i
CC(=O)c1cc(CC#N)cs1	nt	nt	nt	nt	i
CNC(=S)N/N=C1\C(=O)c2cccc3cccc1c23	i	i	i	-54.5	i
N#C/C(=C\c1ccc(O)c(O)c1)C(=O)Nc1cccc2ncccc12	-71.9	i	?	i	i
CC(C)NC(=O)c1ccc(CN2CCc3ccccc3C2)cc1	i	i	i	-66	i
COc1ccccc1Oc1c(C)oc2cc(OC(=O)N3CCOCC3)ccc2c1=O	nt	nt	nt	nt	i
Nc1nnnn1Cc1nnc(SCc2ccc(Cl)c(Cl)c2)n1-c1ccccc1	nt	nt	nt	nt	i
CCN(CC)Cc1ccc(C(=O)O)o1	nt	nt	nt	nt	i
COc1cc(NC(=O)c2ccccc2)c(OC)cc1NC(=O)CSc1[nH]c(=O)cc(C)c1C#N	i	i	i	i	i
COc1cc(/C=C/C(=O)c2ccc3c(c2)OCCO3)cc2c1OCO2	nt	nt	nt	nt	i
O=C(c1ccc2c(c1)OCO2)C1CCCN(Cc2cc(F)ccc2-n2cccn2)C1 (stereo not given)	i	i	i	i	i
C=CCN(C(=O)Cc1cccc2cccnc12)C1CCS(=O)(=O)C1 (stereo not given)	nt	nt	nt	nt	i
COc1cc(C(CCN2CCCC(C)C2)c2c(OC)cc(OC)c3c2OC(=O)CC3c2ccc(N(C)C)cc2)cc(OC)c1OC (stereo not given)	i	i	i	-59.5	i
Cc1ccc2c(=O)c(CN3CCCCCC3)c(C)[nH]c2c1C	i	i	i	i	i
CSCCCNC(=O)c1ccc(OC2CCN(CCc3ccccc3)CC2)cc1	i	i	i	-85.2	i
CCOc1c(O)ccc(/C=C2\SC(=S)NC2=O)c1[N+](=O)[O-]	-101.1	i	i	i	i
O=Cc1coc2ccc3ccccc3c2c1=O	-86	i	i	i	i
O=C(OCc1cccc2cccnc12)c1ccccn1	nt	nt	nt	nt	i
COc1cc(/C=C/c2ccc3cccc(O)c3n2)ccc1O	i	i	i	-52	i
CC(C)C[C@@H](CN)NC(=O)c1nc[nH]c1C(=O)N[C@@H](Cc1ccccc1)C(=O)CNC[C@H](C)NC(=O)c1nc[nH]c1C(=O)N[C@@H](C)C(=O)O	i	43	i	i	i
CNc1ccc2c3c(cccc13)C(=O)N(C)C2=O	i	i	i	i	i
COC(=O)[C@@]1(Sc2ccc(C)cc2)CC(=O)N[C@@H]1c1ccco1	i	i	i	i	i
CN(CCCNC(=O)c1nc2ccccc2c(=O)[nH]1)C(=O)c1ccc2ccccc2c1	nt	nt	nt	nt	i
NC(=O)c1ccsc1NC(=O)COC(=O)c1ccncc1	i	i	i	i	i
N#CC1=C(N)C(C#N)(C#N)[C@H](c2cccnc2)[C@H]2CN(C(=O)OCc3ccccc3)CC=C12	i	i	i	?	i
CC(C)n1c(=O)[nH][nH]c1=S	-102.9	i	i	i	i
CCCCNc1c(-c2ccc(Sc3ccc(OC)cc3)cc2)nc2cc(C)ccn12	i	55.9	i	i	i
O=c1oc2cc(O)ccc2cc1S(=O)(=O)c1ccccc1	i	35	i	i	i
